Out of some 2,300 compounds screened, about 1,100 (48%) were called active. So high a share suggests a set chosen from earlier hits. This is one part of the list. Measured potencies and affinities stand elsewhere. Values without a mark were called inactive. No rule for the calls is given here.
Test: inhibitors in S. typhi counter-screen strain, dose response, counter-screen for PhoP regulon inhibitor project, fluorescence, 4 h (AID 2384)
Settings: S. typhi GFP reporter counter-screen; series mostly up to 150 µM; inhibition: at the top concentration

| Structure (SMILES) | inhibition [%] |
| --- | --- |
| CCN1C(=O)N/C(=C/c2cc(C)n(Cc3ccccc3)c2C)C1=O | -15.1 |
| Cc1cccc(OCC(=O)Nc2nonc2NC(=O)COc2cccc(C)c2)c1 | 13.2 |
| CC(=O)Nc1ccc(NC(=O)CSc2ccc(-c3ccco3)nn2)cc1 | 1.22 |
| O=C(c1cc2c(s1)-c1ccccc1S(=O)(=O)C2)N1CCN(Cc2ccccc2)CC1 | 0.12 |
| CN1CCN(c2ccccc2NC(=O)c2sc3ccccc3c2Cl)CC1 | -21.8 |
| Cc1cc(C=O)c(O)cc1O | 36.2 |
| O=C(NCc1ccccc1)c1ccc(CNc2c(N3CCCC3)c(=O)c2=O)cc1 | -5.91 |
| COc1ccc(NC(=O)Cn2c(=O)oc3cc(S(=O)(=O)N4CCCC4)ccc32)c(OC)c1 | -15.4 |
| NC1=NC(c2cccc(O)c2)n2c(nc3ccccc32)N1 (stereo not given) | -22.2 |
| CCOC(=O)c1cnn2c1[nH]c(=O)c1ccccc12 | -7.64 |
| NC1=NC2(CCCCC2)n2c(nc3ccccc32)N1 | 34.6 |
| NC(=O)c1cc(S(=O)(=O)Nc2cccc(F)c2)co1 | 7.62 |
| COC(=O)c1cc2nc(-c3ccccc3)cc(C)n2n1 | 1.02 |
| CNc1ccc(SC#N)cc1 | 2.34 |
| CCOC(=O)Cc1nn(C)c(=O)c2ccccc12 | -3.49 |
| O=S1(=O)CC=C(CSc2nc3ccccc3[nH]2)C1 | -15.2 |
| CC(=O)N1CSCC1C(=O)N1CCN(c2ccc(N3CCOCC3)nn2)CC1 (stereo not given) | -16.5 |
| CCOC(=O)C(NC(C)=O)(Nc1cccc(F)c1)C(F)(F)F (stereo not given) | -29.5 |
| O=C(NC1(C(F)(F)F)C(=O)Nc2c1c(=O)[nH]c(=O)n2-c1ccccc1)c1ccncc1 (stereo not given) | -4 |
| C=CCn1c(C)c(C(C)=O)c(N2CCCC2)nc1=S | 11.6 |
| NC(=O)CN1N=C(c2cc(Cl)sc2Cl)CSC1=O | 14.5 |
| COCCN1CC(=O)N2C(c3cccc(OC)c3)c3[nH]c4ccccc4c3C[C@H]2C1=O (stereo not given in full) | -10.6 |

| Structure (SMILES) | inhibition [%] |
| --- | --- |
| N=c1c(C(=O)NCC2CCCO2)cc2c(=O)n3ccccc3nc2n1Cc1ccc(Cl)cc1 (stereo not given) | 24.5 |
| COc1ccc(C)cc1NC(=O)C1CCN(S(=O)(=O)c2c(C)noc2C)CC1 | 8.55 |
| COc1cccc(C(c2c(C)[nH]n(-c3ccccc3)c2=O)c2c(C)[nH]n(-c3ccccc3)c2=O)c1O | 14.5 |
| CCOc1ccccc1-c1cc(-c2ccccc2)nc2c1c(=O)n(C)c(=O)n2C | 2.64 |
| O=C(NCc1ccco1)C1CCN(C(=O)c2cc3sccc3n2Cc2ccc(Cl)cc2)CC1 | 4.77 |
| Nc1nc(SCC(=O)N2CCCC2)[nH]c(=O)c1NC(=O)c1cccs1 | 17.8 |
| Clc1ccc(OCc2nc(-c3ccc(Br)o3)no2)cc1 | -18.3 |
| CCOc1ccc(-c2ccc(SCC(=O)N3CCOCC3)nn2)cc1 | -7.13 |
| NC(=O)c1ccc[n+]([C@H]2O[C@@H](COP(=O)([O-])OP(=O)(O)OC[C@H]3O[C@@H](n4cnc5c(N)ncnc54)[C@H](O)[C@@H]3O)[C@H](O)[C@@H]2O)c1 | -10.8 |
| CN1CCCN(C(=O)COc2ccc(F)cc2Cl)CC1 | 0.57 |
| Cc1cc(NC(=O)COC(=O)c2cccc(S(=O)(=O)N(C)C3CCCCC3)c2)no1 | -11.6 |
| COC(=O)c1sccc1NC(=S)NCc1ccc(Cl)cc1 | 33.3 |
| COC(=O)CNc1n[nH]c(=S)[nH]c1=O | 26.9 |
| NC1=C(Br)C(=O)c2ccccc2C1=O | 22.2 |
| C/[N+]([O-])=C1\Cc2ccccc2C1=O | -21.2 |
| Clc1ccc2c(NCc3ccccn3)ccnc2c1 | -0.79 |
| O=C(NCc1cccs1)C(=O)NCC(c1ccco1)N1CCN(c2ccc(F)cc2)CC1 (stereo not given) | 1.68 |
| CCC(=O)N1CCc2cc(S(=O)(=O)NCCCN3CCN(Cc4ccccc4)CC3)ccc21 | -9.6 |
| COc1ccc(NC(=O)C(Cc2ccccc2)n2cccc2)cc1 (stereo not given) | 9.62 |
| CC(C)NC(=O)c1cc(-c2ccc(Br)cc2)on1 | 10.1 |
| CC(=O)NCc1ccc(C(=O)CCl)cc1 | 18.7 |
| Cc1c(C)n(C)c2ccc(C(=O)NCc3cccs3)cc12 | -3.78 |

| Structure (SMILES) | inhibition [%] |
| --- | --- |
| COc1ccc(Cl)cc1NC(=O)CCN1CCOCC1 | 13.3 |
| O=C(NCCCN1CCOCC1)C(C(=O)c1ccccc1)n1ccccc1=O (stereo not given) | 2.1 |
| CCCC1(c2ccccc2)NC(=O)N(CC(=O)Nc2cc(S(=O)(=O)N3CCOCC3)ccc2Cl)C1=O (stereo not given) | -4.71 |
| COCCNC(=O)c1cccc(OC2CCN(Cc3ccccc3C)CC2)c1 | -4.82 |
| COc1ccc(C(=O)C2CCN(CC(=O)Nc3cc(C)cc(C)c3)CC2)cc1 | 26.4 |
| Cc1ccc(C)c(NC(=O)CSc2nnc([C@@H](N)Cc3c[nH]c4ccccc34)o2)c1 | 33.6 |
| O=C(O)c1ccc(CSc2nnnn2C2CCCCC2)cc1 | -28 |
| COCCNC(=O)CN(C(=O)CCC(=O)Nc1ccccn1)c1ccc(F)c(Cl)c1 | 1.46 |
| COCCN1C(=O)C(=O)/C(=C(/O)c2cccc(OC)c2)C1c1ccncc1 (stereo not given) | 4.45 |
| Cc1ccc(CCN2C(=O)CCC2(C)C(=O)NC2CCCC2)cc1 (stereo not given) | 2.68 |
| FC(F)(F)c1ccccc1NC1=NCCC1 | 7.38 |
| CCN(CC)CC#CC(C)OCOCC#CCOC (stereo not given) | -8.61 |
| Cc1ccc2[nH]cc(CCNC(=O)c3cccnc3)c2c1 | -28.4 |
| Cc1cc(C)cc(CSc2nnc(C)c(=O)[nH]2)c1 | 30.6 |
| COC(=O)c1c(-c2cccc(C)c2)csc1N | -0.42 |
| COC(=O)c1cc2ccsc2n1CC(=O)N(C)c1ccccc1 | 13.3 |
| COc1c(Br)cc2c(C)c(C(=O)N3CCOCC3)oc2c1Br | -36.3 |
| Cn1c(=O)cc(SCC(=O)N2CCN(C3CCCCC3)CC2)c2ccccc21 | 9.71 |
| COc1ccccc1C(=O)N1CC2(C)CC1CC(C)(C)C2 (stereo not given) | -20.3 |
| NC(=O)COc1c(-c2ccco2)oc2ccccc2c1=O | -26 |
| O=C(NCc1ccc2c(c1)OCO2)c1ccc2c(c1)C(=O)N(Cc1cccnc1)C2=O | 4.44 |
| Cc1ncc(CC(=O)n2cc(C(=O)c3cc(F)ccc3O)cn2)s1 | 27.9 |

| Structure (SMILES) | inhibition [%] |
| --- | --- |
| CCC(C)n1c(SCC(=O)NCc2ccco2)nnc1-c1cccc(S(=O)(=O)N2CCOCC2)c1 (stereo not given) | 3.8 |
| COc1cc(C)c(Cl)cc1S(=O)(=O)n1cnc(C)c1 | 13.2 |
| CC1CC(C)CN(C(=O)c2ccc(NC(=O)c3ccc(=O)[nH]c3)cc2)C1 (stereo not given) | 20 |
| COc1ccccc1NC(=O)CSC1CC(=O)N(c2ccc3c(c2)OCO3)C1=O (stereo not given) | 23.1 |
| COc1cccc(NC(=O)N2CCCC(C(=O)Nc3ccccc3OC)C2)c1 (stereo not given) | -26.5 |
| CN(C)/C=N/c1ncc(C(=O)c2ccc(Cl)cc2)s1 | -34.4 |
| CCN(CC)CCCCCCCCOC(=O)c1cc(OC)c(OC)c(OC)c1 | -0.35 |
| CSc1ccc(NC(=O)C(C)N2CCN(C)CC2)cc1 (stereo not given) | 16.4 |
| CCn1cc(C(=O)NCCc2ccccc2)c(=O)c2cc(F)c(N3CCN(C)CC3)cc21 | 5.9 |
| O=C(CCc1nc2ccccc2s1)NC1CCOC1=O (stereo not given) | 1.3 |
| CCOc1ccc2nc(NC(=O)C3=NNC(=O)CC3)sc2c1 | 4.7 |
| CCCCn1cnc2cc(NCc3cccc(OC)c3O)ccc21 | 18.8 |
| Cc1cc(C)c(S(=O)(=O)Nc2cccnc2)c(C)c1 | -3.5 |
| Cc1ccc(C)c(SCC(=O)Nc2ccc(S(=O)(=O)Nc3ncccn3)cc2)c1 | -5.02 |
| COc1ccc(C(=O)NNS(=O)(=O)c2ccccc2)cc1OC | 2.97 |
| CC(=O)Nc1ccc(S(=O)(=O)Nc2nc3ccccc3nc2Nc2cccc(S(N)(=O)=O)c2)cc1 | -9.28 |
| Cc1ccc(S(=O)(=O)NC(C)(C)CSc2nnc(N)s2)cc1 | -24.4 |
| Cc1cccc(NCN2C(=O)c3ccccc3C2=O)c1 | 6.6 |
| COC(=O)NNS(=O)(=O)c1ccc(C)cc1 | 37.3 |
| CCOc1ccccc1NC(=O)NS(=O)(=O)c1ccc(C)cc1 | -13 |
| O=C(COC(=O)CNC(=O)c1ccccc1)Nc1ccc(F)c([N+](=O)[O-])c1 | -8.3 |
| CCOc1ccc(C2CC(=O)NC(SCC(=O)OC)=C2C#N)cc1 (stereo not given) | -12.6 |

| Structure (SMILES) | inhibition [%] |
| --- | --- |
| COc1cc(S(=O)(=O)N2CCN(C(=O)c3ccco3)CC2)c(OC)cc1C | 7.78 |
| COc1ccc(-n2nnc3c(SCC(=O)N4CCCc5ccccc54)ncnc32)cc1 | -11.9 |
| Cc1c(C(=O)N2CCN(Cc3ccccc3)CC2)sc2ncnc(N3CCOCC3)c12 | -6.98 |
| O=C(Nc1ccccc1)c1cccnc1N1CCOCC1 | -26.5 |
| CCC(Sc1nccn1C)C(=O)Nc1nnc(C)s1 (stereo not given) | -18.7 |
| N#Cc1ccc(C2=NC(C(F)(F)F)(C(F)(F)F)c3c(n(Cc4ccco4)c(=O)[nH]c3=O)N2)cc1 | -0.36 |
| COCCNC(=O)Cn1cnc2c1c(=O)n(C)c(=O)n2C | 8.18 |
| Cc1[nH]c2ccccc2c1/C=N/Nc1nc2ccccc2[nH]1 | 11.7 |
| Cc1cc(C)c2c(N)c(C(=O)c3ccc(Cl)c(Cl)c3)sc2n1 | -3.82 |
| O=C(O)c1cccc(NC2=Nc3cccc4cccc2c34)c1 | -13.8 |
| COc1ccc(Cn2nnnc2C(c2cc3ccc(OC)cc3[nH]c2=O)N2CCC(C)CC2)cc1 (stereo not given) | -31.1 |
| CCCCCNC(=O)c1cn(CC)c2cc(N3CCN(C)CC3)c(F)cc2c1=O | 31.1 |
| O=C(CCC(=O)Nc1nnc(C2CCCCC2)s1)NCC1CCCO1 (stereo not given) | 21.9 |
| COc1ccc(OC)c(S(=O)(=O)N2CCC(C(=O)NCc3ccccc3OC)CC2)c1 | 14.1 |
| COC(=O)C1=C(C(=O)OC)SC(=C2C(=S)C(C)(C)N(C(=O)C3CC3)c3ccccc32)S1 | 26.6 |
| COc1cc(/C=N/N(C)S(=O)(=O)c2ccc(C)cc2)cc([N+](=O)[O-])c1O | 15.3 |
| COc1cccc(/C=N/NC(=O)CNC(=O)COc2cccc(C)c2)c1O | 18 |
| Nc1ccc(C(O)(C(F)(F)F)C(F)(F)F)cc1 | 6.54 |
| Cc1nnc(SCc2cnc(-c3ccc(C(C)C)cc3)s2)n1C | 8.56 |
| COC(=O)c1ccc(Cn2c(O)c(N=NC(N)=S)c3ccccc32)o1 | 0.41 |
| CC1CCCCN1S(=O)(=O)c1ccc(S(=O)(=O)NCCc2ccncc2)cc1 (stereo not given) | -15.6 |
| NC(=O)c1ccsc1NC(=O)c1ccc2c(c1)CCCC2 | -10.9 |

— PubChem BioAssay AID2384 (Southern Research Specialized Biocontainment Screening …, 2010)
